The list is not random: actives were taken first. Their share in the collection is about 28%.
CYP2C19 act: activators of human cytochrome P450 2C19; P33261; recombinant CYP2C19, luciferin-H EGE luminescence; active compounds read high; 0 = fully inhibited enzyme, 1 = untreated enzyme; activation factor at 5 µM; 96,000 tested, under 10 active; AID 1025;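 active = activation factor of at least 2 at 5 µM in the primary screen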
CYP2C19 inh: inhibitors of human CYP2C19. P33261. CYP2C19 Supersomes, luciferin-H EGE luminescence, 30 min. inhibition, % at 5 µM. actives 21% (n = 96,000). AID 778;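 active = CYP2C19 inhibition above a set limit at 5 µM in the primary screen, cut at about 50% in these data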
Mac1 fbg enh: CD11b/CD18-fibrinogen binding enhancement. activation, % at 10 µM. AID 1499. actives 0.07% (n = 93,000). K562 CD11b/CD18 adhesion to fibrinogen, ATPlite luminescence;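 active = 10 µM primary screen giving 50% or more activity, confirmed by 40% or more on retest at that dose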
CYP2C9 inhib: blocks human cytochrome P450 2C9 | actives 20% (n = 96,000) | P11712 | AID 777 | CYP2C9 Supersomes, luciferin-H conversion, luminescence | inhibition, % at 5 µM;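 active = blocking of liver enzyme CYP2C9 beyond about 50% at 5 µM, limit read from the data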
Target sequence (P11712 whole entry, looked up): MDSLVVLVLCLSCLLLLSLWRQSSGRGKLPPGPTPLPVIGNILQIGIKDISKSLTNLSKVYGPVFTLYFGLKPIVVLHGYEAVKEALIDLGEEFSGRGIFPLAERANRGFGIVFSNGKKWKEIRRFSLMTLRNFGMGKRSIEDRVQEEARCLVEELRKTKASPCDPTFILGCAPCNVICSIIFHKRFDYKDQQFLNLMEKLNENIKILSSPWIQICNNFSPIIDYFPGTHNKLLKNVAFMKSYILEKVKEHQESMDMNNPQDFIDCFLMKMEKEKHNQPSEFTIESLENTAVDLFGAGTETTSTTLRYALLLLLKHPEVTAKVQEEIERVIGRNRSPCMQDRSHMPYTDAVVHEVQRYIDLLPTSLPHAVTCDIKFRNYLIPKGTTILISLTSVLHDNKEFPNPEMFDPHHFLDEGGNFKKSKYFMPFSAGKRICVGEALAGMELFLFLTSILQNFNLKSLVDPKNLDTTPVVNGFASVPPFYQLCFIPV
CYP2C9 act: CYP2C9 (human) activation. P11712. recombinant CYP2C9, luciferin-H conversion, luminescence; active compounds read high; factor 1 = untreated enzyme, 0 = blocked. activation factor at 5 µM. actives 1.4% (n = 96,000);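 active = activation factor of 2 or more for CYP2C9 at a 5 µM dose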
Mac1 fbg inh: inhibitors of human CD11b/CD18 binding to fibrinogen | P05107+P11215 | K562 CD11b/CD18 adhesion to fibrinogen, ATPlite luminescence; Mn2+ added to activate the integrin | inhibition, % at 10 µM | actives 0.54% (n = 93,000) | AID 1497;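 active = primary inhibition of 50% or more at 10 µM, then 40% or more on retest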
Numbers stand for hits; – = inactive; · = no result given.

SMILES | CYP2C19 act | CYP2C19 inh | Mac1 fbg enh | CYP2C9 inhib | CYP2C9 act | Mac1 fbg inh
Cc1ccn(C(=O)c2ccc(NC(=O)C3CCCCC3)cc2)n1 | – | – | – | – | – | –
CCCCn1cnc2sc(-c3ccccc3)cc2c1=O | – | – | · | – | – | ·
COc1cccc(-n2nnnc2SCC(=O)NCCc2ccccc2)c1 | – | 93 | – | – | – | –
CC1CCN(c2nc3ccc(C(=O)N4CCN(Cc5ccccc5)CC4)cc3s2)CC1 | – | 59.6 | – | – | – | –
O=C(CCCNS(=O)(=O)c1ccc(Br)cc1)N1CC[C@@]2(O)CCCC[C@H]2C1 | – | – | – | – | – | –
CNC(=O)COc1ncnc2sccc12 | – | – | – | – | – | –
N#Cc1nc(COc2ccccc2F)oc1NCc1ccc(F)cc1 | – | 55 | – | 72 | – | –
COc1ccc(CCNC(=O)CN2CCC(C)CC2)cc1OC | – | – | – | – | – | –
Cc1ccc(NC(=O)CCC(=O)NNC(=O)Cc2ccccc2)cc1C | – | – | · | – | – | ·
COCCn1c(C)cc(C(=O)CSc2nc3ccccc3c(=O)[nH]2)c1C | – | – | – | – | – | –
Cc1cccc(N2CCN(C(=O)c3cccc(N4C(=O)C5CC=CC(C)C5C4=O)c3)CC2)c1C (stereo not given) | – | – | – | 59 | – | –
Cc1nc(-c2ccccc2)sc1-c1nc(-c2ccncc2)ncc1S(=O)(=O)c1ccccc1 | – | 93.3 | – | 95.9 | – | –
N#Cc1c(NCCO)nc(NCc2ccccc2)c2c1CCN(Cc1ccccc1)C2 | – | – | – | 94 | – | –
COc1cccc(-c2cc(C(=O)NC3CCCC3)no2)c1 | – | 80 | – | – | – | –
Cc1cc(C(=O)CSc2nnc(-c3ccc(Cl)cc3)n2CC2CCCO2)c(C)n1C (stereo not given) | – | – | – | – | – | –
Nc1nc(-c2ccc(Br)cc2)cs1 | – | – | – | – | – | –
c1ccc(Cn2ncc3c2ncn2c(-c4ccncc4)nnc32)cc1 | – | 85 | – | – | – | –
COc1ccc(NC(=O)/C(=C\c2ccc(OS(=O)(=O)c3ccc(C)cc3)cc2)NC(=O)c2ccccc2)cc1 | – | – | · | – | – | ·
COc1ccc(S(=O)(=O)NCc2ccc(C)cc2)cc1 | – | 99 | – | – | – | –
Clc1ccc2[nH]cc(-c3nnnn3-c3ccc4ccccc4c3)c2c1 | – | – | – | – | – | –
Cc1cc(C2C(C#N)=C(N)Oc3n[nH]c(C)c32)c(C)s1 (stereo not given) | – | – | · | – | – | ·
CCOc1cc(C2/C(=C(/O)c3ccc(OC(C)C)cc3)C(=O)C(=O)N2CCCOC)ccc1O (stereo not given) | – | – | · | – | – | ·
CN(C)c1ncc(S(=O)(=O)c2ccc(Cl)cc2)c(-c2ccccc2)n1 | – | 97.0 | – | 60.5 | – | –
O=C(CN1CCN(C2CCCCC2)CC1)NCCC1=CCCCC1 | – | – | · | – | – | ·
O=C(COC(=O)C1CC1)Nc1ccc(Oc2ccccc2)cc1 | – | – | – | – | – | –
SMILES | CYP2C19 act | CYP2C19 inh | Mac1 fbg enh | CYP2C9 inhib | CYP2C9 act | Mac1 fbg inh
CC1CCC(NC(=O)c2ccc(/C=C3\Oc4ccccc4N(C)C3=O)cc2)CC1 (stereo not given) | · | · | – | · | · | –
Cn1c(CO)cnc1SCc1ccc([N+](=O)[O-])cc1 | – | 65 | · | – | – | ·
S=C(NCCC(c1ccccc1)c1ccccc1)Nc1ccccc1Cl | – | 55.4 | · | 66.4 | – | ·
CCn1cc(C(C)(C)C)c(C#N)c1NC(C)=O | – | – | – | – | – | –
CN1CCN(C(=O)c2cc3sccc3n2CC(=O)c2ccccc2)CC1 | – | – | – | – | – | –
Cc1ccc(S(=O)(=O)N2CCN(c3ccc([N+](=O)[O-])c(Sc4nncn4C)c3)CC2)cc1 | · | · | – | · | · | –
Cc1cc(NC(=O)/C=C/c2ccc(F)cc2)n(-c2nc3ccccc3[nH]2)n1 | · | · | – | · | · | –
CCN(CC)c1ccc(C(=O)OCC(=O)N2CCN(c3ccccc3)CC2)cc1 | – | – | – | – | – | –
Cc1ccccc1N=C1NC(=O)CS1 | – | – | – | – | – | –
Cc1ccnc(N2CCC(C(=O)Nc3cccc(C(F)(F)F)c3)CC2)n1 | – | 91 | – | – | – | –
O=C(NCCCCNC(=O)c1cccnc1)c1cccnc1 | – | – | – | – | – | –
Cc1cc(C)cc(N(C(=O)C(F)(F)F)C(C(=O)NC2CCCCC2)c2cccs2)c1 (stereo not given) | – | – | · | – | – | ·
COc1cc(OC)c(NC(=O)c2ccco2)cc1Cl | – | – | – | – | – | –
CCCNC(=O)COC(=O)c1[nH]c(C)c(C(=O)OCC)c1C | – | – | – | 64.4 | – | –
Cn1c(=O)c2c(nc(Oc3ccc(-c4ccccc4)cc3)n2C)n(C)c1=O | – | – | – | – | – | –
CCC12CN(C(=O)c3ccc(OC)cc3)CC(CC)(CN(C(=O)c3ccc(OC)cc3)C1)C2=O | – | 58 | – | – | – | –
COc1ccccc1N1CCN(S(=O)(=O)c2c(C)ccc3nsnc23)CC1 | – | 73 | – | – | – | –
CCOC(=O)N1CCN(C(=O)C(NC(=O)c2ccc(CC)cc2)C(C)C)CC1 (stereo not given) | – | – | – | – | – | ·
O=C(CCS(=O)(=O)c1ccc(Br)cc1)N1CCN(c2ccccc2Cl)CC1 | – | 71 | – | – | – | –
C=CCN=Cc1sc2ccc(OCC)cc2c1O | · | · | – | · | · | –
CNC(=O)c1ccccc1S(=O)(=O)c1ccccc1C#N | – | – | – | – | – | –
CC(=O)c1c(COC(=O)c2ccccc2)nc2ccccc2[n+]1[O-] | – | 73.4 | – | – | – | –
c1ccc(OCc2nc(-c3cccs3)no2)cc1 | – | 74 | – | 62 | – | –
COc1ccc(CN(Cc2cccnc2)S(=O)(=O)c2ccc(-n3cnnn3)c(C)c2)cc1OC | – | 80.5 | – | 94.4 | – | –
Clc1ccccc1-c1nnc2sc(-c3ccc4c(c3)OCO4)nn12 | – | – | – | – | – | –
SMILES | CYP2C19 act | CYP2C19 inh | Mac1 fbg enh | CYP2C9 inhib | CYP2C9 act | Mac1 fbg inh
COc1ccccc1/C=C/C=N/N1CCN(Cc2cccc3ccccc23)CC1 | – | – | – | – | – | –
COC(=O)c1ccc2c(c1)SC1=C(CCCC1=O)N2 | – | 82.9 | – | – | – | –
O=C(CSc1n[nH]c(-c2cccs2)n1)NCc1ccc2c(c1)OCO2 | – | 85 | – | 97 | – | –
CC1(C)C(=O)Nc2ccccc2N1C(=O)CSc1nc(-c2ccccc2)cs1 | · | · | – | · | · | –
COc1ccc(C2C(C#N)=C(N)Oc3n[nH]c(C)c32)cc1Cn1nnc2ccccc21 (stereo not given) | – | – | – | 67.9 | – | –
CC#CCCCC(=O)Nc1ccccc1C(=O)O | – | – | – | – | – | –
Cc1csc2nc(CNS(=O)(=O)c3ccc4c(c3)CCCC4)cn12 | – | 54 | – | – | 2 | –
Cc1nc2sc(C(c3ccccc3)N3CCN(c4ccccc4F)CC3)c(O)n2n1 (stereo not given) | – | 66 | – | – | – | –
c1ccc(CNc2ccc3ccccc3n2)nc1 | – | 75.3 | – | – | – | –

Screens as filed in PubChem BioAssay.
